Some test systems named below: HCT-15 colon; HT29 colon; SNB-75 CNS; SNB-19 CNS; U251 CNS; PC-3 prostate; SK-MEL-5 melanoma; UACC-62 melanoma; LOX IMVI melanoma; SK-MEL-28 melanoma; SK-MEL-2 melanoma; EKVX NSCLC; SN12C renal; UO-31 renal; TK-10 renal; ACHN renal; A498 renal; CCRF-CEM leukemia; MOLT-4 leukemia; SR leukemia.
Common to all, as to experiment: NCI-60 one-dose screen, 48 h (100 = growth as untreated, 0 = no growth, -100 = all killed)
Common to all, as to conditions: 10 µM unless noted

This is part of a sample that, as a whole, favours compounds with a hit. Of some 83,000 tested, about 20% had one in any assay.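 The endpoint reported here, percent growth, reads 100 for growth as untreated, 0 for no net growth and -100 for all cells dead.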 Unmarked numbers belong to inactive results. Activity calls are given as the source filed them. How the source made its calls: active means growth percent below 10; inactive means the rest.

Consider `COc1ccc(/C=C(/C(=O)N2CCN(Cc3ccccc3)CC2)c2cc(OC)c(OC)c(OC)c2)cc1O`, for which the growth in the experiment on HCT-15 colon is 59.7%; in the experiment on HT29 colon, 95.4%; with SNB-75 CNS, 49.2%; in the experiment with SNB-19 CNS it was 64.8%; in the experiment on U251 CNS it was 66.1%; in the experiment on PC-3 prostate it was 34.8%. In addition, the growth was 33.3% with SK-MEL-5 melanoma; 45% with UACC-62 melanoma; 60.2% in the experiment with LOX IMVI melanoma; 76.5% in the experiment on SK-MEL-28 melanoma; 73.6% in the experiment with SK-MEL-2 melanoma; 87.2% in the experiment with EKVX NSCLC. In addition, the growth with SN12C renal is 91.2%; in the experiment with UO-31 renal it was 62.5%; with TK-10 renal, 88.5%; with ACHN renal, 67.2%; in the experiment with A498 renal, 54.9%; with CCRF-CEM leukemia it was 64.9%. Also, the results for the growth with MOLT-4 leukemia and with SR leukemia were 72.1% and 28%, respectively.
With `O=C(Nc1cccc(-c2cccc(F)c2)c1)C1CCN(Cc2cccc3cccnc23)CC1`, the growth in the experiment on HCT-15 colon was 19.5%; in the experiment on HT29 colon, 0.443% (active); in the experiment with SNB-75 CNS, 53.6%; with SNB-19 CNS it was 77%; with U251 CNS it was 44.4%; with PC-3 prostate, 51.1%. Besides, the growth is 35.2% with SK-MEL-5 melanoma; -44.8% (active) in the experiment with UACC-62 melanoma; 3.29% (active) with LOX IMVI melanoma; -40.2% (active) in the experiment with SK-MEL-28 melanoma; 63.1% with SK-MEL-2 melanoma; 68.4% in the experiment on EKVX NSCLC. The growth in the experiment with SN12C renal was 74.2%; with UO-31 renal it was 35.8%; in the experiment with TK-10 renal, 60.1%; in the experiment on ACHN renal it was 65.5%; in the experiment on A498 renal, 55.3%; with CCRF-CEM leukemia, 57.2%. Moreover, the growth in the experiment with MOLT-4 leukemia is 17.6%; with SR leukemia, -32.7% (active).
Regarding `c1ccc2c3c([nH]c2c1)C(c1ccc(C2NCCc4c2[nH]c2ccccc42)cc1)NCC3` (stereo not given), the growth is -65.8% (active) in the experiment on HCT-15 colon; -74.2% (active) with HT29 colon; -11.4% (active) in the experiment with SNB-75 CNS; 2.5% (active) with SNB-19 CNS; -92.6% (active) in the experiment with U251 CNS; 16.8% in the experiment on PC-3 prostate. Also, the growth is -92.9% (active) with SK-MEL-5 melanoma; -69.9% (active) with UACC-62 melanoma; -94.6% (active) in the experiment with LOX IMVI melanoma; -52.8% (active) in the experiment with SK-MEL-28 melanoma; -13% (active) in the experiment with SK-MEL-2 melanoma; 20.6% with EKVX NSCLC. The growth in the experiment with SN12C renal is 41.6%; with UO-31 renal it was -0.102% (active); in the experiment on TK-10 renal, 63.4%; with ACHN renal, -73.1% (active); with A498 renal it was 116%; in the experiment on CCRF-CEM leukemia, -16.7% (active). Besides, the growth in the experiment on MOLT-4 leukemia is -62% (active); with SR leukemia, -51.5% (active).
On to `O=S(=O)(O)c1ccc(N=NSc2ccc3ccccc3c2)cc1`, for which the growth is 104% in the experiment on HCT-15 colon; 93.8% with HT29 colon; 113% in the experiment with SNB-75 CNS; 105% in the experiment with SNB-19 CNS; 96.9% in the experiment on U251 CNS; 81.3% in the experiment on PC-3 prostate. Moreover, the growth in the experiment on SK-MEL-5 melanoma is 100%; with UACC-62 melanoma it was 102%; with LOX IMVI melanoma it was 86.8%; in the experiment on SK-MEL-28 melanoma, 106%; with SK-MEL-2 melanoma, 92.4%; with EKVX NSCLC, 99.4%. The growth with SN12C renal is 107%; in the experiment on UO-31 renal, 71%; in the experiment with TK-10 renal it was 103%; in the experiment with ACHN renal it was 95.3%; in the experiment with A498 renal, 107%; with CCRF-CEM leukemia, 89.8%. Moreover, the growth in the experiment on MOLT-4 leukemia was 94.2%; in the experiment on SR leukemia, 104%.
Turning to `O=C(CCc1nnc2sc(OCc3ccccc3)nn12)c1nc2ccc([N+](=O)[O-])cc2[nH]1`, the growth was 108% with HCT-15 colon; 107% in the experiment with HT29 colon; 103% in the experiment with SNB-75 CNS; 108% with SNB-19 CNS; 99.8% in the experiment on U251 CNS; 94.4% in the experiment on PC-3 prostate. Besides, the growth in the experiment with SK-MEL-5 melanoma is 110%; in the experiment on UACC-62 melanoma, 96.6%; with LOX IMVI melanoma, 91.3%; in the experiment with SK-MEL-28 melanoma, 115%; with SK-MEL-2 melanoma it was 95.6%; with EKVX NSCLC, 89.3%. Also, the growth with SN12C renal was 106%; in the experiment on UO-31 renal, 67.2%; in the experiment with TK-10 renal, 131%; with ACHN renal it was 97%; in the experiment on A498 renal, 111%; in the experiment on CCRF-CEM leukemia, 104%. Also, the growth with MOLT-4 leukemia is 95.4%; in the experiment on SR leukemia, 84.1%.
With `O=C1C(Cl)=C(Nc2ccc3c(c2NC2=C(Cl)C(=O)c4ccccc4C2=O)C(=O)c2ccccc2C3=O)C(=O)c2ccccc21`, the growth in the experiment with HCT-15 colon was 15.6%; in the experiment with HT29 colon it was 5.49% (active); in the experiment on SNB-75 CNS it was -15.1% (active); in the experiment on SNB-19 CNS it was 29.1%; with U251 CNS it was 14.3%; in the experiment on PC-3 prostate, 11%. Further, the growth with SK-MEL-5 melanoma is -95.5% (active); with UACC-62 melanoma, -62.6% (active); in the experiment with LOX IMVI melanoma, 3.18% (active); with SK-MEL-28 melanoma, 47.1%; in the experiment on SK-MEL-2 melanoma, 40.8%; with EKVX NSCLC, 34.5%. Besides, the growth with SN12C renal is 4.99% (active); with UO-31 renal, 23.1%; in the experiment with TK-10 renal, 77.3%; with ACHN renal it was 29.2%; with A498 renal, 50.5%; in the experiment on CCRF-CEM leukemia, 17.8%. For the same compound, the growth in the experiment on MOLT-4 leukemia was 8.53% (active); in the experiment on SR leukemia it was 13.3%.
Take `Fc1ccc(N/N=C/c2ccc(-n3cccn3)cc2)cc1`: the growth with HCT-15 colon was 83%; in the experiment on HT29 colon, 93.5%; in the experiment on SNB-75 CNS, 99.4%; in the experiment on SNB-19 CNS it was 110%; in the experiment with U251 CNS, 103%; in the experiment with PC-3 prostate, 85.8%. The growth in the experiment with SK-MEL-5 melanoma is 107%; in the experiment with UACC-62 melanoma, 74.9%; in the experiment with LOX IMVI melanoma, 83.8%; in the experiment with SK-MEL-28 melanoma, 112%; in the experiment on SK-MEL-2 melanoma, 103%; in the experiment on EKVX NSCLC, 81.3%. The growth with SN12C renal was 108%; in the experiment on UO-31 renal, 80.4%; with TK-10 renal, 111%; with ACHN renal, 91.7%; in the experiment with A498 renal it was 119%; in the experiment on CCRF-CEM leukemia, 89.5%. In addition, the growth in the experiment on MOLT-4 leukemia is 89%; in the experiment with SR leukemia it was 64.1%.
As to `COc1cc2nc3c(=O)n(-c4ccc(C#N)cc4)cnn3c(=O)c2cc1OC`, the growth in the experiment with HCT-15 colon is 100%; in the experiment with HT29 colon it was 100%; with SNB-75 CNS, 73.9%; in the experiment on SNB-19 CNS it was 97.7%; in the experiment on U251 CNS, 102%; in the experiment on PC-3 prostate, 98.3%. In addition, the growth in the experiment on SK-MEL-5 melanoma was 96.1%; with UACC-62 melanoma, 95.1%; in the experiment with LOX IMVI melanoma it was 95.4%; with SK-MEL-28 melanoma, 99.8%; in the experiment with SK-MEL-2 melanoma, 94.4%; in the experiment with EKVX NSCLC it was 93.9%. Besides, the growth in the experiment with SN12C renal is 99%; in the experiment on UO-31 renal, 83.6%; in the experiment with TK-10 renal it was 104%; with ACHN renal, 100%; with A498 renal, 113%; with CCRF-CEM leukemia, 143%. Besides, the growth was 91.3% in the experiment with MOLT-4 leukemia and 94.1% in the experiment with SR leukemia.

(Values after PubChem BioAssay (NCI).)
